Source: the supplement of paper PMC9334596
Several values for one entry are separate records, joined by “and”; a condition that tells them apart may be missing. Equal entries are not always repeated. Over roughly 5,300 compounds, “PER2::LUC luminescence relative to vehicle control” has its median near 0.96; the highest 2% begin near 1.3. Shown is part of a subset that was picked to be rich in the highest values.

Tested on: mPer2Luc MEF
Assay: PER2::LUC luminescence relative to vehicle control (fold of vehicle); higher = higher PER2::LUC reporter signal
Details: 10 µM
Summary of the method: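 In 384-well plates, ~3000 mPer2Luc reporter mouse embryonic fibroblasts per well were cultured in DMEM with 10% FBS at 37 °C and 5% CO2 for 48 h before compounds from commercial libraries were added at 10 μM. ONE-Glo luciferase readings were taken 24 h and 30 h after treatment. Each value is PER2::LUC luminescence given as fold of vehicle control.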

SMILES | PER2::LUC luminescence (time after treatment 24 h) | PER2::LUC luminescence (time after treatment 30 h)
NCC(O)c1ccc(O)c(O)c1 (stereo not given) | 1.47 | 1.55
NCCCC[C@H](NC(=O)[C@@H]1CCCN1C(=O)[C@@H]1CSSC[C@H](N)C(=O)N[C@@H](Cc2ccccc2)C(=O)N[C@@H](Cc2ccccc2)C(=O)N[C@@H](CCC(N)=O)C(=O)N[C@@H](CC(N)=O)C(=O)N1)C(=O)NCC(N)=O | 1.08 | 1.13
O=C(NC[C@@H]1CN(c2ccc(N3CCOCC3=O)cc2)C(=O)O1)c1ccc(Cl)s1 | 0.948 | 0.975
NC(=O)c1ccccc1Nc1ccnc(Nc2cccc(O)c2)n1 | 0.392 | 0.446
CCOc1cccc(C(=O)c2ccc(O)c(O)c2O)c1 | 1.23 | 1.37
O=C1N=c2ccccc2=C1c1c(O)[nH]c2ccccc12 | 0.942 | 0.677
COC(=O)C(O)CCn1cnc2c(N)ncnc21 (stereo not given) | 0.95 | 0.999
COc1cccc(-c2cc(=O)c3ccccc3o2)c1N | 0.951 | 0.985
O=C1CCC(c2ccccc2)(C2CCN(Cc3ccccc3)CC2)C(=O)N1 (stereo not given) | 0.825 | 0.82
CC(C)CCC[C@@H](C)[C@H]1CC[C@H]2[C@@H]3CC=C4C[C@@H](O)CC[C@]4(C)[C@H]3CC[C@]12C | 0.926 | 0.923
CCC[C@@H]1C[C@@H](C(=O)N[C@@H]([C@H]2O[C@H](SC)[C@H](O)[C@@H](O)[C@H]2O)[C@H](C)Cl)N(C)C1 | 1.08 | 1.93
C=CCSSSCC=C | 1.32 | 1.05
OC[C@H]1O[C@@H](Oc2ccc(O)cc2)[C@H](O)[C@@H](O)[C@@H]1O | 1.02 | 0.876
CC(C)=CCc1c(O)ccc(C(=O)/C=C/c2ccc(O)cc2)c1O | 0.904 | 0.903
CC(C)COC(=O)c1ccc(N)cc1 | 1.34 | 1.43
COc1cc2c(c(OC)c1OC)-c1ccc(OC)c(=O)cc1[C@@H](NC=O)CC2 | 0.938 | 0.84
C=CC(C)(C)c1cc(/C=C\C(=O)c2ccc(O)cc2)c(OC)cc1O | 0.553 | 0.862
COc1ccc2oc(-c3ccccc3OC)cc(=O)c2c1 | 1.38 | 1.61
O=c1c(-c2ccc(O)cc2)coc2cc(O)ccc12 | 0.822 | 0.788
O=C(O)/C=C/c1ccc(-c2ccc(O)c(C34CC5CC(CC(C5)C3)C4)c2)cc1 | 0.735 | 0.721
CCOC(=O)COc1ccc2c(=O)cc(-c3ccccc3)oc2c1 | 1.06 | 1.08
COC(=O)N[C@H](C(=O)NNC[C@H](O)[C@H](Cc1ccccc1)NC(=O)[C@@H](NC(=O)OC)C(C)(C)C)C(C)(C)C | 0.974 | 0.963
CC(=O)NC[C@H]1CN(c2ccc(-c3ccc(CNCc4cnn[nH]4)cc3)c(F)c2)C(=O)O1 | 1.03 | 1.09
COc1cccc(/C=N/N(C(=O)C(F)(F)F)c2ccc(C)cc2C)c1 | 0.818 | 0.768
CC1(C)S[C@@H]2[C@H](NC(=O)COc3ccccc3)C(=O)N2[C@H]1C(=O)O | 1.09 | 1.56
C[C@H](NC(=O)CNC(=O)[C@@H](NC(=O)[C@H](Cc1ccccc1)NC(=O)CNC(=O)CNC(=O)[C@@H](N)Cc1ccccc1)[C@@H](C)O)C(=O)N[C@@H](CCCN=C(N)N)C(=O)N[C@@H](CCCCN)C(=O)N[C@@H](CO)C(=O)N[C@@H](C)C(=O)N[C@@H](CCCN=C(N)N)C(=O)N[C@@H](CCCCN)C(N)=O | 1.02 | 0.922
Nc1ccc(S(=O)(=O)NCCc2ccccc2)cc1 | 1.03 | 1
CCCCCCOc1ccccc1C(N)=O | 1.33 | 1.53

SMILES | PER2::LUC luminescence (time after treatment 24 h) | PER2::LUC luminescence (time after treatment 30 h)
O=C(O)c1ccc2c(c1)nc(Nc1cccc(Cl)c1)c1ccncc12 | 0.795 | 1.39
CC(CC(=O)O)C(N)C(=O)O (racemic) | 0.979 | 0.922
O=c1cc(-c2ccccc2O)oc2cc(O)ccc12 | 1.27 | 1.38
CC(=O)Oc1ccc(O)cc1 | 0.907 | 1.01
COc1cc(OC)c2c(=O)cc(-c3ccccc3)oc2c1 | 1.01 | 1.12
O=C(O)CC1CC(c2ccccc2)=NO1 (stereo not given) | 0.994 and 1.06 | 0.948 and 1.15
CC(C(=O)O)c1ccc(N2Cc3ccccc3C2=O)cc1 (stereo not given) | 1.02 | 1.34
O=C(O)c1ccccc1 | 0.918 | 0.766
O=C(NCC1(c2nc(-c3ccccc3)cs2)CCOCC1)c1cccc(-c2noc(C(F)(F)F)n2)c1 | 0.923 | 0.884
CCCC(=O)OCc1ccc(OC(=O)/C=C(C)/C=C/C=C(C)/C=C/C2=C(C)CCCC2(C)C)cc1 | 1.02 | 1.16
O=C(NCc1nc2ccccc2c(=O)n1-c1ccc(F)cc1)Nc1ccc(Cl)c(C(F)(F)F)c1 | 1 | 0.929
OC1c2ccccc2N=C2CCCN21 (stereo not given) | 0.854 | 0.868
CC1(C)CCC(C)(C)c2cc(C(=O)Nc3ccc(C(=O)O)cc3)ccc21 | 1.64 | 1.67
O=C(CCc1ccc(O)cc1)c1c(O)cc(O)cc1OC1OC(CO)C(O)C(O)C1O (stereo not given) | 1.02 | 0.948
CC1(C)O[C@@H]2C[C@H]3[C@@H]4C[C@H](F)C5=CC(=O)C=C[C@]5(C)[C@@]4(F)[C@@H](O)C[C@]3(C)[C@]2(C(=O)CO)O1 | 0.902 | 1.15
CCOc1ccc(Oc2ccc(OCc3cc(F)ccc3F)cc2)c(N)c1 | 1.03 | 0.887
CC(C)(C)OC(=O)N1CCC(OCc2nc(-c3ccncc3)no2)CC1 | 0.986 | 0.843
NCC(O)c1ccc(O)c(O)c1 (racemic) | 1.04 | 1.12
CC(C)=CC[C@@H](OC(=O)C=C(C)C)C1=CC(=O)c2c(O)ccc(O)c2C1=O | 1.03 | 1.03
CCCCCCCCCCCCCC[C@@H](O)[C@@H](O)[C@@H](CO)NC(C)=O | 1.07 | 1.04
CC[C@H]1CN(c2nc(N)c(C(N)=O)nc2Cl)CCN1C1CCN(Cc2ccc(Cl)cc2)CC1 | 0.96 | 1.01
Cc1o[nH]c(=O)c1CCC(N)C(=O)O (stereo not given) | 0.959 | 0.829
COc1c(O)cc(O)c2c(=O)cc(-c3ccccc3)oc12 | 1.03 | 1.02
CC(C)CC[C@@H](O)[C@](C)(O)[C@H]1CC[C@@]2(O)C3=CC(=O)[C@]4(O)C[C@@H](O)[C@@H](O)C[C@]4(C)[C@H]3[C@H](O)C[C@]12C | 1.22 | 1.26
CC1CCC(C(C)C)C(O)C1 (racemic) | 1.02 | 1.25
O=C(O)c1ccc(S(=O)(=O)N(Cl)Cl)cc1 | 0.921 | 1.67
O=c1[nH]c2ccccc2c2ccccc12 | 1.19 | 0.972
